Reference: PubChem BioAssay (NCI)
About 83,000 compounds went through this panel and 20% of them were active in at least one assay; those are over-represented in the sample as a whole.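 For each line, cells grew in 96-well plates with the test compound present at a single concentration for 48 hours.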 Values without a mark were called inactive. Activity calls are given as the source filed them. How the source made its calls: active means growth percent below 10; inactive means the rest.

Legend:
Assay in all cases: NCI-60 one-dose screen, 48 h (100 = growth as untreated, 0 = no growth, -100 = all killed)
SK-MEL-2 melanoma = system: SK-MEL-2 melanoma
EKVX NSCLC = system: EKVX NSCLC
SN12C renal = system: SN12C renal
UO-31 renal = system: UO-31 renal
TK-10 renal = system: TK-10 renal
ACHN renal = settings: 10 µM unless noted
CAKI-1 renal = settings: 10 µM unless noted
A498 renal = system: A498 renal
CCRF-CEM leukemia = system: CCRF-CEM leukemia
MOLT-4 leukemia = system: MOLT-4 leukemia
SR leukemia = system: SR leukemia
RPMI-8226 leukemia = system: RPMI-8226 leukemia
OVCAR-8 ovarian = system: OVCAR-8 ovarian
OVCAR-5 ovarian = system: OVCAR-5 ovarian
OVCAR-4 ovarian = system: OVCAR-4 ovarian
SK-OV-3 ovarian = system: SK-OV-3 ovarian
IGROV1 ovarian = system: IGROV1 ovarian
OVCAR-3 ovarian = system: OVCAR-3 ovarian
HS 578T breast = system: HS 578T breast
NCI/ADR-RES ovarian = system: NCI/ADR-RES ovarian

Cc1ccc(-c2nc3nc(-c4ccc(Br)cc4)nc(N4CCCNCC4)c3o2)cc1
growth (SK-MEL-2 melanoma; 10 µM unless noted): 108% | growth (EKVX NSCLC; 10 µM unless noted): 114% | growth (SN12C renal; 10 µM unless noted): -77.4% (active) | growth (UO-31 renal; 10 µM unless noted): 63.4% | growth (TK-10 renal; 10 µM unless noted): 19.9% | growth (ACHN renal): -95.4% (active) | growth (CAKI-1 renal): -50.5% (active) | growth (A498 renal; 10 µM unless noted): 80.5% | growth (CCRF-CEM leukemia; 10 µM unless noted): -64.4% (active) | growth (MOLT-4 leukemia; 10 µM unless noted): -56.8% (active) | growth (SR leukemia; 10 µM unless noted): -32.2% (active) | growth (RPMI-8226 leukemia; 10 µM unless noted): -36.9% (active) | growth (OVCAR-8 ovarian; 10 µM unless noted): -45.6% (active) | growth (OVCAR-5 ovarian; 10 µM unless noted): -44.4% (active) | growth (OVCAR-4 ovarian; 10 µM unless noted): -94.2% (active) | growth (SK-OV-3 ovarian; 10 µM unless noted): 110% | growth (IGROV1 ovarian; 10 µM unless noted): -75.6% (active) | growth (OVCAR-3 ovarian; 10 µM unless noted): -95.1% (active) | growth (HS 578T breast; 10 µM unless noted): -30.3% (active) | growth (NCI/ADR-RES ovarian; 10 µM unless noted): -64.8% (active)

CCN(Cc1ccccc1)c1ccc(/C=C2\COc3ccccc3C2=O)cc1
growth (SK-MEL-2 melanoma; 10 µM): 102% | growth (SK-MEL-2 melanoma; 100 µM): 21.8% | growth (EKVX NSCLC; 10 µM): 102% | growth (EKVX NSCLC; 100 µM): 36.9% | growth (SN12C renal; 10 µM): 94.5% | growth (SN12C renal; 100 µM): 53.2% | growth (UO-31 renal; 10 µM): 83.8% | growth (UO-31 renal; 100 µM): 18.6% | growth (TK-10 renal; 10 µM): 119% | growth (TK-10 renal; 100 µM): 53.3% | growth (ACHN renal): 101% | growth (A498 renal; 10 µM): 91.3% | growth (A498 renal; 100 µM): 40.2% | growth (CCRF-CEM leukemia; 10 µM): 104% | growth (CCRF-CEM leukemia; 100 µM): 15% | growth (MOLT-4 leukemia; 10 µM): 78.6% | growth (MOLT-4 leukemia; 100 µM): 10.5% | growth (SR leukemia; 10 µM): 67.5% | growth (SR leukemia; 100 µM): 7.93% (active) | growth (RPMI-8226 leukemia; 10 µM): 110% | growth (RPMI-8226 leukemia; 100 µM): 20.5% | growth (OVCAR-8 ovarian; 10 µM): 95.3% | growth (OVCAR-8 ovarian; 100 µM): 47.6% | growth (OVCAR-5 ovarian; 10 µM): 101% | growth (OVCAR-5 ovarian; 100 µM): 98.7% | growth (OVCAR-4 ovarian; 10 µM): 102% | growth (OVCAR-4 ovarian; 100 µM): 52.1% | growth (SK-OV-3 ovarian; 10 µM): 89.4% | growth (SK-OV-3 ovarian; 100 µM): 65.2% | growth (IGROV1 ovarian; 10 µM): 99.1% | growth (IGROV1 ovarian; 100 µM): 40.2% | growth (OVCAR-3 ovarian; 10 µM): 108% | growth (OVCAR-3 ovarian; 100 µM): 19.1% | growth (HS 578T breast; 10 µM): 96% | growth (HS 578T breast; 100 µM): 59.4% | growth (NCI/ADR-RES ovarian; 10 µM): 101% | growth (NCI/ADR-RES ovarian; 100 µM): 23.4%

Cc1ccc(-c2nc3nc(-c4ccccc4)nc(N4CCCNCC4)c3o2)cc1
growth (SK-MEL-2 melanoma; 10 µM unless noted): -2.85% (active) | growth (EKVX NSCLC; 10 µM unless noted): 39% | growth (SN12C renal; 10 µM unless noted): -87.9% (active) | growth (UO-31 renal; 10 µM unless noted): -98.1% (active) | growth (TK-10 renal; 10 µM unless noted): -60% (active) | growth (ACHN renal): -98.9% (active) | growth (CAKI-1 renal): -9.04% (active) | growth (A498 renal; 10 µM unless noted): 98.4% | growth (CCRF-CEM leukemia; 10 µM unless noted): -75.8% (active) | growth (MOLT-4 leukemia; 10 µM unless noted): -68.1% (active) | growth (SR leukemia; 10 µM unless noted): -49.7% (active) | growth (RPMI-8226 leukemia; 10 µM unless noted): -55% (active) | growth (OVCAR-8 ovarian; 10 µM unless noted): -48.4% (active) | growth (OVCAR-5 ovarian; 10 µM unless noted): -32.4% (active) | growth (OVCAR-4 ovarian; 10 µM unless noted): -52.3% (active) | growth (SK-OV-3 ovarian; 10 µM unless noted): 79.9% | growth (IGROV1 ovarian; 10 µM unless noted): -73.8% (active) | growth (OVCAR-3 ovarian; 10 µM unless noted): -81.7% (active) | growth (HS 578T breast; 10 µM unless noted): -18.1% (active) | growth (NCI/ADR-RES ovarian; 10 µM unless noted): -29.8% (active)
